A short description of assay [1]: Viability qHTS for spleen associated tyrosine kinase inhibitor (SYKi) naive MV4-11 cells (AID 1963823). Further: nearly all actives have a fitted effect of over 40% in size. An outline of the steps: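 In this viability screen, compounds acted on SYK inhibitor naive MV4-11 cells for three days (72 hr, 37 C). Remaining viable cells were measured by CellTiter-Glo luminescence following a 10 min room-temperature development.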
(Quantitative high-throughput screening tests each substance at several concentrations.)

A short description of assay [2]: Viability qHTS for spleen associated tyrosine kinase inhibitor (SYKi) drug resistant MV4-11 cells (AID 1963824). Further: nearly all actives have a fitted effect of over 35% in size. An outline of the steps:
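SYK inhibitor-resistant MV4-11 AML cells, 500 per well, added to predispensed compounds and incubated 72 hr at 37 C, 5% CO2. Viability measured by CellTiter-Glo luminescence after 10 min at room temperature.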

Results filed as inconclusive are left out. Values without a mark were called inactive. Activity calls are given as the source filed them. The call rests on the fitted dose curve; in most records, active means well fitted cell-killing curve with a large enough effect; inconclusive means small, poorly fitted or top-dose-only effect, or effect the other way; inactive means no such curve, though single readings can be large or run the other way.
Potency means the concentration at half of the fitted maximal effect.

In the case of `O=C1NC2CCc3nc4ccccc4c(=O)n3C2=Nc2ccccc21` (configuration not stated), the Potency entry in assay [1] and in assay [2] was “inactive” in each case.

As for `C[N+](C)(CCOc1ccccc1)Cc1cccs1`, the Potency result in assay [1] and in assay [2] was “inactive” each time.

With `COC(=O)C1=COC(OC2OC(CO)C(O)C(O)C2O)C2C(COC(=O)/C=C/c3ccc(O)c(O)c3)C(O)C(O)C12` (configuration not stated), the Potency result in assay [1] and in assay [2] was “inactive” throughout.

With `Nc1ccc(-c2cnc(N)c(-c3ccc(Cl)cc3)c2)cn1`, the results for the Potency in assay [1] and in assay [2] were 5.8 µM (active) and 8.2 µM (active), respectively.

With `C=C1[C@@H](C2=CC(=O)OC2)CC[C@@]2(O)[C@@H]1CC1[C@H]2CC[C@@H]2C[C@@H](O[C@H]3O[C@@H](C)[C@@H](O[C@@H]4O[C@H](CO[C@@H]5O[C@H](CO)[C@@H](O)[C@H](O)[C@H]5O)[C@@H](O)[C@H](O)[C@H]4O)[C@H](OC)[C@H]3O)CC[C@]12C` (some centres not stated), the Potency is 2.19 µM (active) in assay [1] and 1.55 µM (active) in assay [2].

Turning to `Cc1ccc(C(=O)/C=C/c2ccccc2)s1`, the figures for the Potency in assay [1] and in assay [2] were 8.2 µM (active) and 7.31 µM (active), respectively.

With `CCC1C(=O)OCC1Cc1cncn1C` (configuration not stated), the Potency entry in assay [1] and in assay [2] was “inactive” throughout.

As for `CN1C/C=C/CCOc2cccc(c2)-c2ccnc(n2)Nc2cccc(c2)C1`, the results for the Potency in assay [1] and in assay [2] were 0.417 µM (active) and 0.206 µM (active), respectively.

On to `CC1=C[C@H]2[C@@H](CC1=O)[C@H](C)C[C@H](O)[C@H]2C(C)C`, for which the Potency entry in assay [1] and in assay [2] was “inactive” throughout.

`COc1cc(CO)ccc1O[C@@H]1O[C@H](CO)[C@@H](O)[C@H](O)[C@H]1O`: the Potency entry in assay [1] and in assay [2] was “inactive” throughout.

With `COc1ccc2[nH]c3c(-c4cccc5ccccc45)nccc3c2c1`, the Potency is 0.651 µM (active) in assay [1] and 0.82 µM (active) in assay [2].

In the case of `CC1(C)CC2C(O)c3cocc3CC(C)(O)C2C1` (configuration not stated), the Potency result in assay [1] and in assay [2] was “inactive” throughout.

On to `COC(=O)C12CCC(C)C(C)C1C1=CCC3C4(C)CCC(OC(C)=O)C(C)(C)C4CCC3(C)C1(C)CC2` (configuration not stated), for which the Potency entry in assay [1] and in assay [2] was “inactive” throughout.

In the case of `CCCCOc1ccc(-c2cncc(C(=O)NCc3cccnc3N3CCOCC3)c2)cc1Cl`, the Potency was 18.4 µM (active) in assay [1] and 13 µM (active) in assay [2].

As for `N=C(N)c1ccc2nc(-c3cc(CC(=O)NC(CC(=O)O)C(=O)O)cc(-c4cc(S(N)(=O)=O)ccc4O)c3O)[nH]c2c1` (configuration not stated), the Potency result in assay [1] and in assay [2] was “inactive” throughout.

Consider `Cc1cc(N(C)C)ccc1-c1nc2ccc(-c3nc4ccc(N5CCN(C)CC5)cc4[nH]3)cc2[nH]1`, for which the results for the Potency in assay [1] and in assay [2] were 0.411 µM (active) and 0.184 µM (active), respectively.

Take `C=CC(=O)N1CCN(C(=O)CNc2cc(I)c(Cl)cc2O)CC1`: the Potency in assay [1] is 7.31 µM (active); in assay [2], 6.51 µM (active).

Turning to `CCCCC/C=C\C/C=C\CCCCCCCC(=O)NC(C)c1ccccc1` (configuration not stated), the Potency in assay [1] was 11.9 µM (active); in assay [2], 7.5 µM (active).

On to `Cc1ccc(Cc2c(C)nc3nc(SCC(=O)NCCN4CCNCC4)nn3c2C)cc1`, for which the Potency result in assay [1] and in assay [2] was “inactive” in each case.

Regarding `C[C@H](N)C(=O)N[C@@H](Cc1ccc(O)cc1)C(=O)N1CCC[C@H]1C(=O)NCC(=O)N[C@@H](CCCCN)C(=O)N[C@@H](Cc1ccccc1)C(N)=O`, in assay [1], the viability (% of control) was 94.9% [at 9.25 µM]. Also, the viability, % of control in assay [2] is 89.8% [at 9.25 µM].

As to `C/C=C(\C)C(=O)O[C@H]1[C@H](O)[C@]2(COC(C)=O)[C@H](O)C[C@]3(C)C(=CCC4[C@@]5(C)CC[C@H](O[C@@H]6O[C@H](C(=O)O)[C@@H](O[C@@H]7O[C@H](CO)[C@@H](O)[C@H](O)[C@H]7O)[C@H](O)[C@H]6O[C@@H]6O[C@H](CO)[C@@H](O)[C@H](O)[C@H]6O)[C@](C)(CO)C5CC[C@]43C)[C@@H]2CC1(C)C` (some centres not stated), the viability (% of control) in assay [1] was 88% [at 9.25 µM]. Further, the viability, % of control in assay [2] is 97.8% [at 9.25 µM].

In the case of `C=C1CC[C@@H]2[C@](C)(CO)[C@H](O)CC[C@@]2(C)[C@@H]1/C=C/C1=CCOC1=O`, the Potency result in assay [1] and in assay [2] was “inactive” each time.

Turning to `CC(C)=CC/C=C(\C)[C@H]1CC[C@]2(C)[C@@H]1[C@H](O)C[C@@H]1[C@@]3(C)CC[C@H](O)C(C)(C)[C@@H]3[C@@H](O[C@@H]3O[C@H](CO)[C@@H](O)[C@H](O)[C@H]3O)C[C@]12C`, the Potency entry in assay [1] and in assay [2] was “inactive” in each case.

As to `C=C(C)[C@@H]1CC[C@]2(C)CC[C@]3(C)[C@H](CC[C@@H]4[C@@]5(C)CC[C@@H](O)C(C)(C)[C@@H]5CC[C@]43C)[C@@H]12`, the Potency entry in assay [1] and in assay [2] was “inactive” each time.

Consider `OC[C@@]1(O)CO[C@H](OC[C@H]2O[C@@H](OC(CCCCc3ccc(O)cc3)CCc3ccc(O)cc3)[C@H](O[C@H]3OC[C@](O)(CO)[C@H]3O)[C@@H](O)[C@@H]2O)[C@@H]1O` (some centres not stated), for which the Potency result in assay [1] and in assay [2] was “inactive” each time.

For `C[C@@H]1O[C@@H](O[C@H]2[C@H](O)[C@@H](O)[C@H](OC[C@H]3O[C@@H](OC(=O)[C@]45CCC(C)(C)C[C@H]4C4=CCC6[C@@]7(C)C[C@H](O)[C@H](O[C@@H]8O[C@H](CO)[C@@H](O)[C@H](O)[C@H]8O)[C@@](C)(C(=O)O)C7CC[C@@]6(C)[C@]4(C)CC5)[C@H](O[C@@H]4O[C@H](CO)[C@@H](O)[C@H](O)[C@H]4O)[C@@H](O)[C@@H]3O)O[C@@H]2CO)[C@H](O)[C@H](O)[C@H]1O` (some centres not stated), the viability (% of control) in assay [1] is 103% [at 9.25 µM]. Besides, the viability, % of control in assay [2] was 87% [at 9.25 µM].
